In PubChem BioAssay AID504326 (The Scripps Research Institute Molecular Screening Center, 2011):
Hit rate of the full screen: of about 340,000 compounds, about 990 (0.29%) were called active. The full list was thinned out, with actives kept by preference. A number with no mark means an inactive call. Cut-off read from the data, not from the text of the source: active = activation above about 18%; inactive = the rest.

Biological target: Mu-type opioid receptor (Homo sapiens) + Delta-type opioid receptor (Homo sapiens) (UniProt P35372+P41143)
Sequence (P35372 whole entry, looked up): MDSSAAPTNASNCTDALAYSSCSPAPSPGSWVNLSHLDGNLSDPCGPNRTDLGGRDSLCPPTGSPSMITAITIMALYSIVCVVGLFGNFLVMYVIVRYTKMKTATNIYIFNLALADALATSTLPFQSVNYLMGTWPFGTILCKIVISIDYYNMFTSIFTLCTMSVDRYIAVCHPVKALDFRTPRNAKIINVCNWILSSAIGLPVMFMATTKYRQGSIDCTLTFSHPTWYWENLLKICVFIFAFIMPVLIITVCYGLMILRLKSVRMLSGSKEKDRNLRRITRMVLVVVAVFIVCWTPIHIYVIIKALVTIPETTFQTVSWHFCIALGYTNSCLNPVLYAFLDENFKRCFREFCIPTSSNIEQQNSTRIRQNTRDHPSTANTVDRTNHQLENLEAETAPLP
Sequence (P41143 whole entry, looked up): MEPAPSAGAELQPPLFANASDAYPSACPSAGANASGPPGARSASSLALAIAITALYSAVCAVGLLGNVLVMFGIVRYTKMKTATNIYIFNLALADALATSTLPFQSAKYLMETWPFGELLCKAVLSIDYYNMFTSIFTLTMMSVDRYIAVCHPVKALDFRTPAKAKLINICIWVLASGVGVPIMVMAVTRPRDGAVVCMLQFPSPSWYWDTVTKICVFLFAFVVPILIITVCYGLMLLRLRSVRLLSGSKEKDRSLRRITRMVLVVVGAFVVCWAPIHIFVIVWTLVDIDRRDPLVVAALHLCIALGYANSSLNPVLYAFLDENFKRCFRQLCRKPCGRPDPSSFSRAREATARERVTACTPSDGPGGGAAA
Assay: inducers of mu-delta opioid receptor heterodimers – cell-based, luminescence, primary screen (AID 504326);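 note: 0% = vehicle-treated cells and 100% = reference agonist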
Settings: cells, OPRM1-OPRD1 heterodimerization, at 9.3 µM, active compounds read high

Structure (SMILES) | activation
CN(C)CCCN(C(=O)c1ccc(S(=O)(=O)N2CCCc3ccccc32)cc1)c1nc2ccc(F)cc2s1 | 268% (active)
CCc1ccc(NC(=O)COC(=O)c2cccs2)cc1 | 0.52%
Nc1c(Cl)cc(S(N)(=O)=O)cc1S(N)(=O)=O | -5.23%
CC(C)N(Cc1nnc(-c2ccccc2Br)o1)C(=O)c1cc(Cl)nc2ccccc12 | -1.2%
O=C(CC(NC(=O)c1ccccc1)c1ccccc1)Nc1ccc(F)c(F)c1 (configuration not stated) | 1.24%
CCOC(=O)CC(NC(=O)C1c2ccccc2Oc2ccccc21)c1ccc(C)cc1 (configuration not stated) | -2.87%
COCCOC1CCN(C(=O)c2ccc(OC)c(OC3CCN(C(C)C)CC3)c2)CC1 | -3.67%
COc1ccc2c(CC(=O)NNC(=O)c3ccccc3F)coc2c1 | -0.31%
N#C/C(=C(/O)COC(=O)COc1ccc(Cl)cc1)c1nc2ccccc2[nH]1 | 24.4% (active)
O=C(NCc1ccccc1)c1onc(CSc2ccncc2)c1C(=O)NCc1ccccc1 | -1.19%
CC(C)Cc1nnc(NC(=O)CN2C(=O)NC3(CCCCC3)C2=O)s1 | -1.6%
C[C@H]1CCC(=O)N([C@H](CSc2ccccc2)Cc2ccccc2)CC1 | 2.5%
N#C/C(=C(/O)COc1cccc2ccccc12)c1nc2ccccc2[nH]1 | 20.5% (active)
CC(C)(C)OC(=O)CNC(=O)c1[nH]cnc1C(=O)N[C@@H](Cc1ccccc1)C(=O)OCc1ccccc1 | 14.2%
COCCN(C(=O)CCC(=O)Nc1nccs1)C(C(=O)NCCC(C)C)c1ccc(F)cc1 (configuration not stated) | -1.57%
CNC(=O)NC(=O)C(C)N1CCN(C/C=C/c2ccccc2)CC1 (configuration not stated) | 0.24%
COc1ccc(CCNC(=O)CN(c2ccccc2)S(C)(=O)=O)cc1OC | 0.27%
Clc1ccc(COn2c(-c3ccc(Cl)cc3Cl)nc3ncccc32)cc1 | 55.9% (active)
Cc1ccc(CN(C(=O)c2sc3ccccc3c2Cl)C2CCS(=O)(=O)C2)cc1 (configuration not stated) | 26.2% (active)
Cc1cc(C)c2c(=O)[nH]c(SCC(=O)Nc3ccc(Br)cc3)nc2n1 | 2.08%
CC(C)(C)c1nnc2sc(SCC(O)=C(C#N)c3nc4ccccc4[nH]3)nn2c1=O | -3.45%
O=C(NCc1ccc(Cl)c(Cl)c1)c1cccnc1 | 0.81%
COCCCNc1nc2c(-c3cccc(C(F)(F)F)c3)nnn2c2ccccc12 | -0.55%
CN(C(=O)c1ccc(NC(=O)Cc2cccc(NC(=O)C3CCN(C(=O)c4ccccc4)CC3)c2)cc1)C1CC1 | -0.88%

Structure (SMILES) | activation
COc1ccc(-n2nnnc2-c2nc3ccccc3s2)cc1 | 20.4% (active)
COc1cc2c(cc1OC)CC1(CCCCC1)N=C2 | -3.02%
C=C(C)COc1ccc(-c2n[nH]c(C)c2-c2ccccc2)c(O)c1 | 20.9% (active)
O=S(=O)(c1ccc(Br)cc1)N1CCC(c2nc3ccccc3[nH]2)CC1 | 1.07%
CCOc1ccc(C(=O)Nc2ccc(S(=O)(=O)NCC3CCCO3)cc2)cc1OCC (configuration not stated) | -4.05%
Cc1ccc(CNC(=O)[C@@H](NC(=O)Cc2ccccc2)C(C)C)cc1 | 2.39%
C=CCN(C(=O)c1cc(C)cc(C)c1)C1(C(=O)Nc2ccccc2)CCN(C(C)C)CC1 | 0.59%
COCCNC(=O)C(c1ccc(C)cc1)N(C(=O)CCC(=O)Nc1ccccn1)c1cccc(C)c1 (configuration not stated) | -0.25%
COC(=O)C1=C(O)/C(=C/c2ccc(OCC(=O)Nc3ccccc3)cc2)N=C1C | -3.18%
Cc1ccc(S(=O)(=O)NC(C)C(=O)Nc2ccccc2C(=O)N2CCCC2)cc1 (configuration not stated) | 2.72%
CN1CCN(c2ccc([N+](=O)[O-])c(Sc3nc4ccccc4[nH]3)c2)CC1 | 55.9% (active)
c1ccc(-c2ccccc2OCCN2CCCCC2)cc1 | -3.6%
Cc1c(NC(=O)C(C)OC(=O)c2c3c(nc4ccccc24)CCC(C)C3)c(=O)n(-c2ccccc2)n1C (configuration not stated) | -2.46%
O=C(CSc1nc2ccccc2[nH]1)N/N=C/C=C\c1ccccc1[N+](=O)[O-] | -1.78%
COc1ccc(CSc2nnnn2-c2ccc(C(=O)O)cc2)cc1 | -1.43%
CCc1ccc(NC(=O)CS(=O)CC(=O)N2CCN(c3ccccc3F)CC2)cc1 (configuration not stated) | -0.39%
CC(CNc1ccc([N+](=O)[O-])c2cccnc12)Nc1c([N+](=O)[O-])cc(C(F)(F)F)cc1[N+](=O)[O-] (configuration not stated) | 0.2%
CN(C)c1ccc(/C=C2\NC(=S)N(Cc3ccccc3)C2=O)cc1 | 0.84%
COC(=O)Cn1nc(-c2ccccc2)c2cc(Cl)ccc21 | -1.42%
COc1cc(C(=O)N(Cc2ccc(N(C)C)cc2)C2CCS(=O)(=O)C2)cc(OC)c1OC (configuration not stated) | -1.82%
CCOc1ccc(NC(=O)C2CC(=O)N=C(N)S2)cc1 (configuration not stated) | -2.05%
Cn1cccc1/C=N/NC(=O)c1ccc(OC(F)(F)C(F)F)cc1 | -1.62%
CCN(CC(=O)Nc1ccc(S(=O)(=O)N2CCCC2)cc1)CC(=O)Nc1cccc(OC)c1 | -3.32%
O=C(CC(c1ccccc1)c1ccccc1)NCC(O)c1ccc([N+](=O)[O-])cc1 (configuration not stated) | 2.4%

Structure (SMILES) | activation
CC(c1ccccn1)N(C)C(=O)c1ccc2nc(Cc3cccc(Cl)c3)oc2c1 (configuration not stated) | -0.53%
O=C(Nc1ncccc1O)c1ccc(S(=O)(=O)N2CCCCCC2)cc1 | -4.61%
OCC1(Cc2ccccc2)CCN(Cc2cc3ccccc3o2)CC1 | 0.65%
COc1ccc(NC(=O)CN(C)C(=O)c2ccc(COc3ccccc3)o2)cc1 | -1.92%
CCCC(=O)NC(C)C(c1cccs1)N1CCN(c2ccccc2)CC1 (configuration not stated) | 25.9% (active)
COc1cc(C(=O)OC(C)C(=O)NCC2CCCCC2)cc(NC(=O)c2ccco2)c1OC (configuration not stated) | 26.7% (active)
Cc1ccc(C(=O)NCC(c2cccs2)N(C)C)cc1S(=O)(=O)N1CCOCC1 (configuration not stated) | 7.26%
CCOC(=O)C1(CC2CCCCO2)CCN(Cc2nc(-c3cccs3)oc2C)CC1 (configuration not stated) | 45.6% (active)
CN(C)C(CNC(=O)Cc1ccc([N+](=O)[O-])cc1)c1ccccc1 (configuration not stated) | 67.1% (active)
O=C(N1CCOCC1)N(Cc1ccccc1)c1ccccn1 | -1.92%
CN(Cc1ccc(F)cc1)C(=O)CN1C(=O)c2ccccc2S1(=O)=O | -2.95%
O=C(/C=C/c1cnc2ccccc2n1)NC1CCCCCC1 | -1.86%
COc1ccc(/C=C2/S/C(=N/N=C3\CC4CCC3(C)C4(C)C)NC2=O)cc1 (configuration not stated) | 0.11%
COc1cc(C(=O)OCC(=O)NC23CC4CC(CC(C4)C2)C3)cc(OC)c1OC | -1.44%
Cc1ccc(N=C2NC(=O)c3cccc([N+](=O)[O-])c32)cc1 | -1.31%
CCC(C)(C)C1CCC(=NNC(=O)c2ccc(Br)o2)CC1 (configuration not stated) | -0.98%
Cc1ccc(C)c(S(=O)(=O)Nc2cccc(-n3cnnn3)c2)c1 | -2.5%
CCc1ccc(C(CNc2nc(C(F)(F)F)nc3ccccc23)N(C)C)cc1 (configuration not stated) | 81.6% (active)
N#CC(C(=O)c1ccc(S(=O)(=O)N2CCCCCC2)cc1)c1nc2ccccc2[nH]1 (configuration not stated) | 24.1% (active)
COc1cc(/C=N/NC(=O)Cc2ccccc2)cc(OC)c1OC | -1.52%
Cc1cccc(Oc2c([N+](=O)[O-])c(=O)n(C)c3ccccc23)c1 | 1.78%
COC(=O)C1=C(C)N(C)C(=S)NC1c1cc(OC)ccc1OC (configuration not stated) | 1.16%
CCCN1Cc2cccc(C(=O)NCc3ccccc3)c2C1=O | -0.19%
Cc1ccc(NC(=O)c2oc(=O)c3ccccc3c2-c2ccccc2)c(C)c1 | -0.43%
